D1 potentiator: potentiators of human D1 dopamine receptor | potentiation, % at 10 µM | P21728 | AID 504651 | HEK293 TREx D1 cells, calcium flux, dopamine EC20 potentiation | hit rate 0.036% among 360,000; in the data active = potentiation above about 30%; note: 0% is about no effect
Target sequence (P21728 whole entry, looked up): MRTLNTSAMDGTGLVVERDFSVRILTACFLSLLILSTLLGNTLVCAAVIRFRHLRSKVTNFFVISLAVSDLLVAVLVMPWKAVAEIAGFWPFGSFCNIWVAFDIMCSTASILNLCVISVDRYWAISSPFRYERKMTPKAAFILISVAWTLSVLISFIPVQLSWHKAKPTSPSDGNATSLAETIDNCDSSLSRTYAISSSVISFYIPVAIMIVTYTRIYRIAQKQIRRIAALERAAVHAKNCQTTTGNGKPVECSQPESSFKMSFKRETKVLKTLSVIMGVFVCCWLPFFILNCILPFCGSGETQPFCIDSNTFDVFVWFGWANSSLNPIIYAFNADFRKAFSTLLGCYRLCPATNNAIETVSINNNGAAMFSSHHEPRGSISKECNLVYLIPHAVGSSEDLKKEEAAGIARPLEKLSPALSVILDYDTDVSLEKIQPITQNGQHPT
D1 antag: human D1 dopamine receptor antagonism; HEK293 TREx D1 cells, calcium flux, dopamine EC80; stronger effect = lower value; activity change, negative = inhibition, % at 10 µM; hit rate 3.2% among 360,000; in the data active = activity change below about -30%; note: % is set by controls: 0 for no effect and ±100 for the full control effect
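Antagonism measured as reduced calcium response to an EC80 dopamine addition following 180 s compound pre-read; cells were inducible HEK293 Trex D1 plated overnight at 30 C, read kinetically at 1 cycle/sec.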
TRHR PAM: allosteric enhancers of human TRH receptor | P34981 | TRHR cells, fluo-8 calcium fluorescence, EC20 TRH enhancement | enhancement, % at 2 µM | hit rate 0.66% among 360,000 | AID 493056; in the data active = enhancement above about 30%; note: 0% is about no effect
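Enhancer read-out: after compound pinning and an initial kinetic agonist-mode read, an EC20 of TRH (10 nM final) was injected and fluo-8 calcium signal (Ex 480/Em 530) followed at 1 s/cycle for 100 cycles in TRHR-expressing cells.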
D1 ag: agonists of human D1 dopamine receptor. P21728. HEK293 T-REx D1 cells, calcium flux, agonist mode. activation, % at 2 µM. hit rate 1% among 360,000. AID 504660; note: 0% is about no effect
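Agonism was scored from calcium flux recorded over 180 s (1 read/s) after pintool compound addition, following a 10-cycle baseline. Cells were inducible force-coupled HEK293 TREx D1, plated overnight at 30 C and loaded with no-wash calcium dye.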
TRHR agonist: agonists of human TRH receptor; hit rate 0.18% among 360,000; activation, % at 2 µM; TRHR cells, calcium flux fluo-8, FDSS agonist mode; P34981; note: 0% is about no effect
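Steps: seed TRHR cells overnight; add fluo-8 no-wash Ca dye, RT 30 min–1.5 h; record 10 s baseline; pin-transfer compounds; monitor fluorescence 1 cycle/s for the agonist window. Calcium increases flag candidate agonists.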
The depositor's hits bear a star; / = not tested or not shown; ! = a repeat was not active. The list is not random: actives were taken first. Their share in the collection is about 4.7%. Cut-off read from the data, not from the text of the source, unless noted: active = activation above about 30%; inactive = the rest.

SMILES	D1 potentiator	D1 antag	TRHR PAM	D1 ag	TRHR agonist
Cc1ccc(S(=O)(=O)N(CC(=O)O)Cc2ccco2)cc1	26	6	-4	2	1
CN(C)C(=O)N1CCC(C(=O)NCc2ccccc2)CC1	-2	-18	34*	3	0
COc1ccc(C2C=C(c3ccc(Cl)cc3)Nc3nc(NC(C)=O)nn32)cc1 (stereo not given)	-5	-3	9	40*	-2
CCn1ccc2cc(S(=O)(=O)N3CCC(C(=O)NCc4cccc(C)c4)CC3)ccc21	0	-5	-1	6	0
O=C(Oc1ccc(-c2ccccc2)cc1)N1CCOCC1	-4	-32*	1	8	0
COc1cccc(C(=O)Nc2c(C(=O)NC(C)(C)C)oc3ccccc23)c1	0	1	-5	0	-2
CC(Oc1ccc2ccc(=O)oc2c1)C(=O)NC(Cc1c[nH]c2ccc(O)cc12)C(=O)O (stereo not given)	-8	-87*	-21	0	1
COc1ccc(C(CNC(=O)c2ccc(Cl)c(S(=O)(=O)N3CCCC3)c2)N2CCCC2)cc1 (stereo not given)	11	5	-4	6	0
O=C(CN1CCN(Cc2ccc(Cl)cc2)C1=O)NCCCN1CCN(c2ccc(F)cc2)CC1	-3	-10	10	4	-1
Cc1ccccc1Cn1nc(C)c(NC(=O)c2cc3n(n2)C(C(F)F)CC(C(F)F)N3)c1C (stereo not given)	-2	-51*	6	-1	0
CC(=O)Nc1ccc(-c2ccccc2)s1	-3	4	-1	3	-1
CCCCNC(=O)CCCN1C(=O)c2ccccc2Sc2ncccc21	-5	-3	-1	2	0
Cc1cccc(C(=O)NC2CC3CCCC(C2)N3Cc2ccccc2)c1 (stereo not given)	-12	-30*	3	1	0
CCCN(CCC)S(=O)(=O)c1ccc(C(=O)OCCN2C(=O)c3cccc4c(N5CCOCC5)ccc(c34)C2=O)cc1	1	-16	0	113*	21
Cc1ccc(C)c(CN2C(=O)C(=O)c3ccccc32)c1	-2	-31*	-4	-2	4
CCOC(=O)C(CC)N1CCN(Cc2ccc(F)cc2)C(=O)C1=O (stereo not given)	-1	-20	-2	2	0
CCOc1ccc(NC(=O)c2oc3ccccc3c2NC(=O)c2c(F)cccc2F)cc1	-4	-19	-1	8	-2
CSCC[C@H](NC(=O)OC(C)(C)C)c1nnc(SCc2cccc(F)c2)o1	-4	-28	3	3	1
COCCNC(=O)CN(C(=O)CCC(=O)Nc1ccccn1)c1ccc(C)cc1C	-4	-8	0	2	0
COc1ccc(CCNC(=O)CSc2nc(-c3ccc(F)cc3)cc(C(F)(F)F)n2)cc1OC	-6	-8	14	3	-1
CCOc1ncccc1C(=O)OCC(=O)Nc1ccc(S(=O)(=O)N2CCOCC2)cc1	0	-16	5	6	0
Cc1nnc(-c2ccccc2)c(=O)n1/N=C/c1c(O)ccc2ccccc12	-5	-24	9	113*	-1
Cc1ccc2c(c1)c1c(c(=O)n(-c3ccccc3)c(=O)n1CC(=O)NCCC1=CCCCC1)n2C	0	10	0	-2	0
COc1cc(C(=O)Nc2ccccc2N2CCN(S(C)(=O)=O)CC2)cc(OC)c1OC	2	10	-2	2	0
CCCSc1nnc2c(n1)OC(c1sccc1C)Nc1ccccc1-2 (stereo not given)	0	-1	2	-1	-1
SMILES	D1 potentiator	D1 antag	TRHR PAM	D1 ag	TRHR agonist
COc1ccc(CCC(=O)NNC(=O)Cn2nc(C)cc2C)cc1	-11	-58*	15	4	1
C=CCNC(=S)Nc1ccc2nsnc2c1	-4	-90*	-3	7	1
Cc1ccc(CSc2nc(N)cc(N)n2)cc1	0	-8	20	1	0
CCc1nn(CC(=O)NC(C)CC)c(=O)c2cc3occc3n12 (stereo not given)	-3	13	1	1	1
COc1ccc(C(=O)NCc2ccc(Cl)c(Cl)c2)cc1OC	-3	6	1	2	0
COc1ccc(C2SCCN2C(=S)Nc2ccc(F)cc2)cc1 (stereo not given)	-2	-6	-1	18	1
COc1ccc(-c2cc(C(=O)N3CCN(c4ccccc4)CC3)c3ccccc3n2)cc1	-6	-37*	-15	3	0
Cc1cc(C)cc(C(=O)NC(=S)Nc2ccc(-c3cc4ccccc4oc3=O)cc2)c1	-10	-57*	1	0	0
c1cncc(Nc2c3ccccc3nc3ccccc23)c1	-15	-31*	-11	3	0
Cc1cccc(S(=O)(=O)c2cn(C)c3cc(N4CCN(c5ccccc5)CC4)c(F)cc3c2=O)c1	0	-1	32*	4	0
Cc1ccc(NC(=S)N2CCCC(c3nc4ccc(C)cc4[nH]3)C2)c(C)c1 (stereo not given)	-4	-31*	-3	-2	-1
Fc1ccc(-c2cn3cc(Cc4ccc(Cl)cc4)sc3n2)cc1	-1	-2	-6	11	2
CN(C)C(=O)c1ccc(NC(=O)c2cc(-c3ccco3)nc3ccccc23)cc1	3	12	1	4	0
O=C(Nc1cccc(-n2cccn2)c1)C1CCCN(Cc2ccccc2F)C1 (stereo not given)	-8	-36*	-2	6	-1
O=S(=O)(c1ccc2c(c1)OCCO2)N1CCN(S(=O)(=O)c2cccs2)CC1	-2	-2	5	0	0
COc1ccccc1Cn1c(=S)[nH]c2cc(C(=O)NC(C)C)ccc2c1=O	-2	-16	4	3	2
O=C(NCCCN1CCN(c2ccc(F)cc2)CC1)Nc1ccccc1Cl	0	-67*	2	43*	-1
Cc1ccccc1-c1noc(CSc2nnc(-c3ccncc3)n2-c2ccc(F)cc2)n1	-5	-5	-3	1	0
CCOc1ccc(-c2cc(NC(=O)c3cccc(Cl)c3)c(C(=O)OC)s2)cc1	-3	-15	-6	3	0
Cc1ccc(-c2c(C(=O)N/N=C/c3ccco3)nnn2-c2nonc2N)cc1	7	31	9	94*	0
Cc1ccc2c(=O)cc(C(=O)Nc3c(C(=O)Nc4cccc(Cl)c4)oc4ccccc34)oc2c1	3	-46*	6	-2	0
CCNC(=O)C1CCCN1S(=O)(=O)c1ccc2ccccc2c1 (stereo not given)	-5	-6	-1	0	-1
CC(=O)Nc1ccc(OCC(O)CN2CCN(S(=O)(=O)c3ccc(NC(C)=O)cc3)CC2)cc1 (stereo not given)	5	-34*	4	3	0
Cn1c(SCC(=O)N/N=C/C=C\c2ccco2)nc2ccccc21	10	7	3	0	0

Screens from PubChem BioAssay.
